HPGD inh – blocks human HPGD enzyme activity; hit rate 4.3% among 150,000; AID 894; Potency, µM, without a hit: at the highest dose activity change, negative = inhibition, usual class: inhibitors; purified HPGD, NADH fluorescence kinetic, PGE2 substrate; P15428; active = well fitted inhibition curve with a large enough effect, not every such curve was filed as active; inconclusive = small, poorly fitted or top-dose-only effect, or another doubt; inactive = no such curve, though single readings can be large or run the other way; note: potency is the fitted concentration of half-maximal effect; % is set by controls: 0 for no effect and ±100 for the full control effect
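20 nM HPGD preincubated 15 min at room temperature with compound in 50 mM Tris-HCl pH 8, 0.01% Tween 20. Started with 1 mM NAD+ and 30 uM prostaglandin E2; NADH fluorescence (360/450 nm) read 5 times over 30-s intervals, last minus first.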
HTT aggregate – mutant huntingtin aggregation inhibition; Potency, µM (doses to about 46.1 µM), without a hit: top-dose activity change, negative = inhibition, hits mostly inhibitors; hit rate 1.1% among 220,000; PC12 HttQ103-GFP aggregates, Acumen cytometry, 40 h; note: potency is the fitted concentration of half-maximal effect; % is set by controls: 0 for no effect and ±100 for the full control effect; nearly all actives have a fitted effect of over 60% in size
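PC12/HTTQ103-GFP, ecdysone-inducible; teb 100 nM; cpd qHTS titration; GFP aggregates read on laser cytometer, Ex 488/Em 500-530 nm.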
JMJD2E inh – blocks human JMJD2E demethylase activity. JMJD2E catalytic domain, FDH-coupled NADH fluorescence (FDH is formaldehyde dehydrogenase). hit rate 1.6% among 230,000. AID 2147. Potency, µM (series often up to 57.1 µM), for inactives: at the top dose activity change, negative = inhibition, actives largely listed as inhibitors. B2RXH2; active = well fitted inhibition curve with a large enough effect, not every such curve was filed as active; inconclusive = small, poorly fitted or top-dose-only effect, or another doubt; inactive = no such curve, though single readings can be large or run the other way;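 note: potency is the fitted concentration of half-maximal effect; 0% = wells with enzyme and -100% = buffer wells without enzyme; nearly all actives have a fitted effect of over 50% in size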
CBFb-RUNX1 inh – inhibitors of human CBF-beta and RUNX1 interaction. Potency, µM (titrated, usually from 59.8 µM), without a hit: at the top dose activity, negative = inhibition, hits mostly inhibitors. 230,000 tested, under 10 active. AlphaScreen CBFb-His/RUNX1-biotin binding, biochemical; note: % of control where 0% means no effect
Target sequence (Q01196 whole entry, looked up): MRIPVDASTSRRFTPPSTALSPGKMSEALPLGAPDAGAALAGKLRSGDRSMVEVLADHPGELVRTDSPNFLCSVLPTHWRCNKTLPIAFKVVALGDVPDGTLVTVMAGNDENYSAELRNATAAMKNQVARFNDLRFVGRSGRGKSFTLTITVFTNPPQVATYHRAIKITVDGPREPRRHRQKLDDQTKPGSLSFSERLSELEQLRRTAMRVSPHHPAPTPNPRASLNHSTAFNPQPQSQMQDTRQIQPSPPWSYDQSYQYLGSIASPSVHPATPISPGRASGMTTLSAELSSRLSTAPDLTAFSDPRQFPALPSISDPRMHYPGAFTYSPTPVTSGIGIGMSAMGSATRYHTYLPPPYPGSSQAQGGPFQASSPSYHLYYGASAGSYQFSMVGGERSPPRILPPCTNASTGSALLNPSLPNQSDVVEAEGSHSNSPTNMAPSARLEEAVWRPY
Target sequence (Q13951 whole entry, looked up): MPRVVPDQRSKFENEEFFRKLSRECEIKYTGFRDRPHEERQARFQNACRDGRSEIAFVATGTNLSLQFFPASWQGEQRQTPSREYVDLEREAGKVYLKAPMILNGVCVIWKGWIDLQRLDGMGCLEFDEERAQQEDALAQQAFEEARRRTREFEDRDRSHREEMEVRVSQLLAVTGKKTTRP
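Bead-based AlphaScreen assay; binding partners His-tagged CBF-beta and biotinylated RUNX1 at 30 nM each. Compound exposure 15 min after a 20-min protein preincubation; bead step 90 min; all steps at room temperature.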
ALDH1A1 inh – ALDH1A1 (human) enzyme inhibition; Potency, µM (doses to about 75.3 µM), inactives show at the top dose activity, negative = inhibition, most hits filed as inhibitors; P00352; AID 1030; hit rate 7.3% among 220,000; Purified ALDH1A1, NADH fluorescence, propionaldehyde substrate; active = well fitted inhibition curve with a large enough effect, not every such curve was filed as active; inconclusive = small, poorly fitted or top-dose-only effect, or another doubt; inactive = no such curve, though single readings can be large or run the other way;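 note: potency is the fitted concentration of half-maximal effect; plate controls were no enzyme wells and a reference inhibitor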
HTT ATP protect – Huntington cell model cytoprotection by ATP luminescence | PC12 HTT-Q103 induced, cytoprotection, ATP luminescence, 40 h | Potency, µM (series often up to 56.4 µM), for the others: cytoprotection (ATP increase), hits mostly activators | hit rate 0.14% among 230,000 | AID 1471; note: potency is the fitted concentration of half-maximal effect; % of control where 0% means no effect; nearly all actives have a fitted effect of over 45% in size
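Compounds were screened for protection of PC12 cells against cell death after tebufenozide induction (100 nM final) of mutant Huntingtin exon 1 (Q103) fused to GFP.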
* hit, by the source's call; [ ] = remark or other dose. Rows were chosen to be rich in hits. Some 9.8% of all compounds tested hit in one or more screens of this group. Unless noted, calls come from the whole dose curve; as a rule, active = well fitted curve in the direction sought with a large enough effect; inconclusive = small, poorly fitted or top-dose-only effect, or another doubt; inactive = no such curve, though single readings can be large; an effect the other way counts as inactive or inconclusive.

Results for O=C(Nc1nnc(-c2ccncc2)o1)c1ccc(Br)s1 ?
HTT aggregate: 11µM*; JMJD2E inh: inconclusive; CBFb-RUNX1 inh: -10%; ALDH1A1 inh: 6%; HTT ATP protect: -110%

What do the screens show for `Cc1ccc(S(=O)(=O)[N-]c2nc3ccccc3nc2-[n+]2cc(C)cc(C)c2)cc1`?
HTT aggregate: 15%[9.22 µM]; JMJD2E inh: 0%; CBFb-RUNX1 inh: -1%; HTT ATP protect: -1%[10 µM]

How did NC(=O)c1c(NC(=O)CN2CCCC2)sc2c1CCCC2 do in these assays?
HPGD inh: inconclusive; HTT aggregate: 10%; JMJD2E inh: 2%; CBFb-RUNX1 inh: -1%; ALDH1A1 inh: 18µM*; HTT ATP protect: 13%[10 µM]

Results for CS(=O)(=O)c1[nH]nc(-c2ccccc2Cl)c1C#N ?
HTT aggregate: 6%[9.22 µM]; JMJD2E inh: 0%; CBFb-RUNX1 inh: 9%; HTT ATP protect: -14%[10 µM]

Results for CCOC(=O)c1ccc(N=C2C(=S)N(c3ccc(C(=O)OCC)cc3)C(=N)N2/N=C/c2ccccc2)cc1 ?
HPGD inh: 22µM*; HTT aggregate: 19%; JMJD2E inh: -18%; CBFb-RUNX1 inh: -1%; ALDH1A1 inh: 2µM*; HTT ATP protect: 8%[10 µM]

Results for Cn1c(CCNC(=O)c2cccs2)nnc1SCC(=O)N1CCN(c2ccccc2)CC1 ?
HPGD inh: 1%; HTT aggregate: 3%; JMJD2E inh: 3%; CBFb-RUNX1 inh: 7%; ALDH1A1 inh: 28µM*; HTT ATP protect: -12%

What do the screens show for `Cc1ccc(C(=O)N2CCSCC2)cc1`?
HPGD inh: 0.28µM*; HTT aggregate: 14%[9.22 µM]; JMJD2E inh: 4%; CBFb-RUNX1 inh: 1%; ALDH1A1 inh: 0%; HTT ATP protect: inconclusive

How did CCOC(=O)C(=O)/C(=C\N(C)C)c1onc(-c2ccccc2)c1C(=O)OC do in these assays?
HPGD inh: -12%; HTT aggregate: -7%; JMJD2E inh: -3%; CBFb-RUNX1 inh: 9%; ALDH1A1 inh: inconclusive; HTT ATP protect: 0%[10 µM]

What do the screens show for `Cc1cc2c(ncn2Cc2ccccc2)c([N+](=O)[O-])c1C`?
HPGD inh: 20µM*; HTT aggregate: 3%; JMJD2E inh: -4%; CBFb-RUNX1 inh: -3%; ALDH1A1 inh: inconclusive; HTT ATP protect: 8%

How did COc1ccc(O)c(/C=N/Nc2nc(Nc3ccccc3)nc(-n3nc(C)cc3C)n2)c1 do in these assays?
HPGD inh: -14%; HTT aggregate: inconclusive; JMJD2E inh: 14µM*; CBFb-RUNX1 inh: inconclusive; ALDH1A1 inh: 7%; HTT ATP protect: -78%[10 µM]

Results for Cc1ccc(-n2ncc3c(NCc4ccccn4)ncnc32)c(C)c1 ?
HPGD inh: 13µM*; HTT aggregate: 0%; JMJD2E inh: inconclusive; CBFb-RUNX1 inh: -7%; ALDH1A1 inh: inconclusive; HTT ATP protect: -7%[10 µM]

What do the screens show for `O=C(Nc1ccc(Cl)cc1)/C(=C/c1ccc([N+](=O)[O-])cc1)c1nc2ccccc2s1`?
HTT aggregate: 7.1µM*; JMJD2E inh: inconclusive; CBFb-RUNX1 inh: -3%; ALDH1A1 inh: -4%; HTT ATP protect: -197%

What do the screens show for `O=C(O)c1ccccc1CSC1=NCCS1`?
HTT aggregate: 2%; JMJD2E inh: -2%; CBFb-RUNX1 inh: 15%; ALDH1A1 inh: 20µM*; HTT ATP protect: -21%

How did CCOc1ccc(C2c3c(oc4cc(C)c(C)cc4c3=O)C(=O)N2CCCN2CCOCC2)cc1 (configuration not stated) do in these assays?
HPGD inh: -19%; HTT aggregate: inconclusive; JMJD2E inh: inconclusive; CBFb-RUNX1 inh: -10%; ALDH1A1 inh: 7.9µM*; HTT ATP protect: -18%

What do the screens show for `CC(C)=C[C@H]1[C@@H](COC(=O)c2ccccc2Cl)C1(C)C`?
HPGD inh: -7%; ALDH1A1 inh: 1%[13.5 µM]; HTT ATP protect: 3%[10 µM]

How did O=Cc1ccc2noc(-c3ccc(Cl)cc3)c2c1 do in these assays?
HPGD inh: -24%; HTT aggregate: -22%; JMJD2E inh: inconclusive; CBFb-RUNX1 inh: -7%; ALDH1A1 inh: 22µM*; HTT ATP protect: -5%

What do the screens show for `CCN(Cc1ccccc1)c1ccc(/C=N/NS(=O)(=O)c2cccc([N+](=O)[O-])c2)cc1`?
HPGD inh: -19%; HTT aggregate: 26%; JMJD2E inh: inconclusive; CBFb-RUNX1 inh: inconclusive; ALDH1A1 inh: 6.3µM*

What do the screens show for `CC1=CC(=O)N(c2ccc(C)cc2)C1c1ccc(Cl)cc1` (configuration not stated)?
HPGD inh: 22µM*; HTT aggregate: 13%; JMJD2E inh: -1%; CBFb-RUNX1 inh: 0%; ALDH1A1 inh: -2%

How did CCOC(=O)C1=NN(C(C)=O)C2(CC(=O)N(c3cc(C)cc(C)c3)C2=O)C1 (configuration not stated) do in these assays?
HPGD inh: -6%; HTT aggregate: 15%; JMJD2E inh: 1%; CBFb-RUNX1 inh: 7%; ALDH1A1 inh: 7%

What do the screens show for `Cc1ccc(/C=N/n2c(COc3ccccc3)n[nH]c2=S)s1`?
HPGD inh: 2.2µM*; HTT aggregate: 9%; JMJD2E inh: -2%; CBFb-RUNX1 inh: -2%; ALDH1A1 inh: inconclusive; HTT ATP protect: -22%

How did O=C(Nc1ccccc1N1CCOCC1)c1ccc2nc[nH]c2c1 do in these assays?
HTT aggregate: inconclusive; JMJD2E inh: -7%; CBFb-RUNX1 inh: 0%; ALDH1A1 inh: -7%; HTT ATP protect: -41%

How did CN(C)S(=O)(=O)c1cc(C(=O)O)c(NC2CCCCC2)cc1Cl do in these assays?
HPGD inh: -24%; HTT aggregate: -4%; JMJD2E inh: 7%; CBFb-RUNX1 inh: -6%; ALDH1A1 inh: inconclusive; HTT ATP protect: -7%

How did CN(C)CCOC(=O)c1ccc2c(c1)S(=O)(=O)c1ccccc1C2=O do in these assays?
HTT aggregate: 30%[9.22 µM]; JMJD2E inh: inconclusive; CBFb-RUNX1 inh: -18%; HTT ATP protect: 12%[10 µM]

Results for NNC(=O)c1nnn(-c2nonc2N)c1-c1cccs1 ?
HPGD inh: -6%; HTT aggregate: -12%; JMJD2E inh: 37%; CBFb-RUNX1 inh: 1%; ALDH1A1 inh: 11µM*; HTT ATP protect: 1%

How did CC1(C)CN=c2s/c(=C\c3ccc(Cl)cc3)c(=O)n2C1 do in these assays?
HTT aggregate: inconclusive; JMJD2E inh: inconclusive; CBFb-RUNX1 inh: 3%; ALDH1A1 inh: 2.2µM*; HTT ATP protect: 7%[10 µM]

Results for NCCC[C@@H](CC(=O)N[C@@H]1CCNC[C@H]1C(=O)N[C@H](CC(=O)N[C@@H](CCC(=O)O)CC(=O)O)Cc1c[nH]c2ccccc12)NC(=O)C[C@H](Cc1ccccc1)NC(=O)[C@@H]1CNCC[C@H]1N ?
HPGD inh: -8%; JMJD2E inh: -3%; CBFb-RUNX1 inh: 20%; ALDH1A1 inh: -2%; HTT ATP protect: -15%[1.9 µM]
